# In PubChem BioAssay (NCATS):
# Results filed as inconclusive are left out. Entries that show only a call come without a potency. Calls of active or inactive are those of the source. Calls come from the whole dose curve; as a rule, active = well fitted cell-killing curve with a large enough effect; inconclusive = small, poorly fitted or top-dose-only effect; inactive = no such curve, though single readings can be large or run the other way.
# Assay: qHTS of pediatric cancer cell lines to identify multiple opportunities for drug repurposing: Primary screen for Rh41 cells (AID 1347108); note: nearly all actives have a fitted effect of over 70% in size
# Details: Rh41 rhabdomyosarcoma viability, CellTiter-Glo luminescence, 48 h; series mostly up to 46 µM
# Summary of the method: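 Cells seeded at 500-1,000 cells/well in growth media, rested 5 hours at 37 degrees C, 5% CO2, then dosed; MIPE compounds at 11-point (from 0.78 nM) and NPC at 8-point (from 0.59 nM) final concentrations. Viability by CellTiter-Glo luminescence after 48 hours.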
# Potency is the fitted concentration of half-maximal effect.
row,Structure (SMILES),Potency
1,COCCCCC(=NOCCN)c1ccc(C(F)(F)F)cc1,20.9 µM (active)
2,CN(C)Cc1ccc(-c2nc3cccc4c3n2CCNC4=O)cc1,inactive
3,C[C@]12CC[C@@H]3c4ccc(O)cc4CC[C@H]3[C@H]1C[C@@H](O)[C@H]2O,inactive
4,CC1(C)O[C@H]2C[C@@H]3[C@H]4CCC5=CC(=O)C=C[C@]5(C)[C@@]4(F)[C@@H](O)C[C@]3(C)[C@]2(C(=O)CO)O1,inactive
5,NC(=O)NN=Cc1ccc([N+](=O)[O-])o1,inactive
6,Cc1ccc(C(C)(O)c2nc3ccccc3s2)c(C)c1 (stereo unspecified),inactive
7,O=C1NC(=O)C(=Cc2cccc(C(F)(F)F)c2)S1,23.5 µM (active)
8,O=C1NC(=O)C(=Cc2ccc3c(c2)OC(F)(F)O3)S1,inactive
9,CCOc1ccc(Nc2nc(-c3c(C)nc4ccccn34)cs2)cc1,inactive
10,O=C(Nc1ccccc1-c1cn2c(CN3CCNCC3)csc2n1)c1cnc2ccccc2n1,20.9 µM (active)
11,CC1(C)S[C@H]2[C@H](NC(=O)[C@@H](N)c3ccc(O)cc3)C(=O)N2[C@@H]1C(=O)O,3.72 µM (active)
12,CC(C)C[C@H](CC(=O)O)C(=O)N[C@@H](Cc1c[nH]c2ccccc12)C(=O)N[C@@H](C)c1ccccc1,inactive
13,Cc1[nH]c(C=C2C(=O)Nc3ccc(S(=O)(=O)Cc4c(Cl)cccc4Cl)cc32)c(C)c1C(=O)N1CCC[C@H]1CN1CCCC1,18.7 µM (active)
14,O=C(Nc1cc(Cl)cc2c1[nH]c1cnccc12)c1cccnc1,inactive
15,N[C@@]1(C(=O)O)CS(=O)(=O)[C@H]2[C@H](C(=O)O)[C@H]21,inactive
16,O=C(NOCC(O)CO)c1cc(Br)c(F)c(F)c1Nc1ccc(I)cc1F (stereo unspecified),inactive
17,O=C1C[C@@H](c2ccc(O)cc2)Oc2cc(O)cc(O)c21,inactive
18,CO[C@H]1C[C@@H]2CC[C@@H](C)[C@@](O)(O2)C(=O)C(=O)N2CCCC[C@@H]2C(=O)O[C@H]([C@H](C)C[C@@H]2CC[C@H](OC(=O)C(C)(CO)CO)[C@H](OC)C2)CC(=O)[C@H](C)C=C(C)[C@@H](O)[C@@H](OC)C(=O)[C@H](C)C[C@H](C)C=CC=CC=C1C,14.8 µM (active)
19,O=C1NC(=O)C(=Cc2ccc(-c3ccc(F)cc3)o2)S1,inactive
20,O=C(O)CCc1nc(-c2ccccc2)c(-c2ccccc2)o1,inactive
21,O=c1c(-c2ccc(O)cc2)coc2cc(OC3O[C@H](CO)[C@H](O)[C@H](O)[C@H]3O)cc(O)c12 (stereo partly specified),8.33 µM (active)
